Measurements taken from the supplement of paper PMC10849652.
Of roughly 8,800 targets only a part is listed; those with a hit were picked by preference. About 0.5% of all pairs of compound and target were hits. Unmarked numbers belong to inactive results.

Experiments:
Assay in all cases: log2 fold change, soluble protein after heating vs DMSO (PISA); higher = thermal stabilisation; K562 lysate, 10 uM; active = over 0.2 and 3.5 SD of the protein, either way, in both replicates (recomputed)
[1] = compound: CN1CCc2c(c3ccccc3n2Cc2ccc(C(=O)NO)cc2)C1 [Tubastatin A]
Outline: (§1)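 The values are log-two fold changes in thermal stability compared with solvent controls and come from duplicates. They were obtained by TMTpro 16plex LC-MS/MS, with channel sums equalised, on the supernatant after 21,000xg for 90 min. That supernatant came from crude K562 extract at 1 mg/mL protein treated with 10 μM compound for 30 min, heated for 3 min across 48°C-58°C, pooled and brought to 0.5% NP-40 at 4°C.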

[2] = compound: CNC(=O)c1ccc(Nc2ncc(C(F)(F)F)c(NCc3nccnc3N(C)S(C)(=O)=O)n2)cc1 [defactinib]
Outline: as §1

[3] = compound: CNc1nc(-c2ccc3c(N)n[nH]c3c2)cc(N2C[C@@H](C(=O)NC3CCCCC3)CC[C@H]2C)n1
Outline: as §1

[4] = compound: COC(=O)N[C@@H](C)CNc1nccc(-c2cn(C(C)C)nc2-c2cc(Cl)cc(NS(C)(=O)=O)c2F)n1 [encorafenib]
Outline: as §1

[5] = compound: COC(=O)[C@H](CCSC)NC(=O)C1=C(C=C(C=C1)NC[C@H](CS)N)C2=CC=CC=C2
Outline: as §1

[6] = compound: COc1cc(Nc2ncc3c(n2)-c2ccc(Cl)cc2C(c2c(F)cccc2OC)=NC3)ccc1C(=O)O [alisertib]
Outline: as §1

[7] = compound: COc1cc2nc(-c3cc(F)ccc3O)nc(N[C@@H]3CNC[C@H]3C(C)(C)O)c2cc1OC
Outline: as §1

[8] = compound: COc1cc2ncnc(Nc3ccc(F)c(Cl)c3)c2cc1OCCCN1CCOCC1 [gefitinib]
Outline: as §1

[9] = compound: CS(=O)(=O)CCNCc1ccc(-c2ccc3ncnc(Nc4ccc(OCc5cccc(F)c5)c(Cl)c4)c3c2)o1 [lapatinib]
Outline: as §1

[10] = compound: C[C@H](Nc1ncnc2nc[nH]c12)c1cc2cccc(Cl)c2c(=O)n1-c1ccccc1 [duvelisib]
Outline: as §1

[11] = compound: Cc1cc(Nc2cc(N3CCN(C)CC3)nc(Sc3ccc(NC(=O)C4CC4)cc3)n2)n[nH]1 [tozasertib]
Outline: as §1

[12] = compound: CNC(=O)C1=CC=CC=C1NC2=NC(=NC=C2Cl)NC3=C(C=C(C=C3)N4CCOCC4)OC
Outline: as §1

[13] = compound: CS(=O)(=O)N1CCN(Cc2cc3nc(-c4cccc5[nH]ncc45)nc(N4CCOCC4)c3s2)CC1 [pictilisib]
Outline: as §1

[14] = compound: C[C@H](C1=CC=C(C=C1)C(=O)NC2=C3C=CNC3=NC=C2)N
Outline: as §1

[15] = compound: Cc1cc(Nc2cc(CN3CCOCC3)c3nc(C)c(Cc4ccc(Cl)cc4F)n3n2)n[nH]1 [gandotinib]
Outline: as §1

[16] = compound: Cc1cccc(CC(=O)N2CCc3c2ccc(-c2cn(C)c4ncnc(N)c24)c3F)n1
Outline: as §1

[17] = compound: CN1CC[C@H](c2c(O)cc(O)c3c(=O)cc(-c4ccccc4Cl)oc23)[C@H](O)C1 [alvocidib]
Outline: as §1

[18] = compound: C[C@@H](Oc1cc(-c2cnn(C3CCNCC3)c2)cnc1N)c1c(Cl)ccc(F)c1Cl [crizotinib]
Outline: as §1

[19] = compound: Cc1ccc(-n2nc(C(C)(C)C)cc2NC(=O)Nc2ccc(OCCN3CCOCC3)c3ccccc23)cc1 [doramapimod]
Outline: as §1

[20] = compound: Cc1ccc(NC(=O)c2ccc(CN3CC[C@H](N(C)C)C3)c(C(F)(F)F)c2)cc1Nc1nccc(-c2cncnc2)n1 [bafetinib]
Outline: as §1

Chain of UniProt P54886 (P54886 whole entry, looked up): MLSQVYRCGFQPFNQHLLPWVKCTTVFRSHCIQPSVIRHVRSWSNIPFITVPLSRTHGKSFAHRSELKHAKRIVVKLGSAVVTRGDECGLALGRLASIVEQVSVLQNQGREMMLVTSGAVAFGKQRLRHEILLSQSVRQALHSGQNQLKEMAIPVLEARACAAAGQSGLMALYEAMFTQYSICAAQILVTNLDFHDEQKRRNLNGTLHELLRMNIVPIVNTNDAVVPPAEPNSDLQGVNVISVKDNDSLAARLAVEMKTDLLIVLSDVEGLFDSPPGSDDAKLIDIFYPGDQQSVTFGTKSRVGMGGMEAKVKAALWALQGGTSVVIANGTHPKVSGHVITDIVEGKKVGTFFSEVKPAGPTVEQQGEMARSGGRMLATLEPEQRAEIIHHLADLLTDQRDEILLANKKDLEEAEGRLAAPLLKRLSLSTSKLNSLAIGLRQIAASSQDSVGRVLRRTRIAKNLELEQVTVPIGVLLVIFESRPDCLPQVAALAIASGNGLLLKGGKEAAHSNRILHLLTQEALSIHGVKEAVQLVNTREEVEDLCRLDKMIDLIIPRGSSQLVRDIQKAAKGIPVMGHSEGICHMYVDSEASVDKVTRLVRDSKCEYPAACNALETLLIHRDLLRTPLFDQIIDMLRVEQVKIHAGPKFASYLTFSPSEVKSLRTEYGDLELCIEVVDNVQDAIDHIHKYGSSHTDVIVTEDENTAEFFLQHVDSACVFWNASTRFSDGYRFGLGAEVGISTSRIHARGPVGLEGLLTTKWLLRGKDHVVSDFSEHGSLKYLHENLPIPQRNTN
Chain of UniProt Q9NXR5 (Q9NXR5 whole entry, looked up): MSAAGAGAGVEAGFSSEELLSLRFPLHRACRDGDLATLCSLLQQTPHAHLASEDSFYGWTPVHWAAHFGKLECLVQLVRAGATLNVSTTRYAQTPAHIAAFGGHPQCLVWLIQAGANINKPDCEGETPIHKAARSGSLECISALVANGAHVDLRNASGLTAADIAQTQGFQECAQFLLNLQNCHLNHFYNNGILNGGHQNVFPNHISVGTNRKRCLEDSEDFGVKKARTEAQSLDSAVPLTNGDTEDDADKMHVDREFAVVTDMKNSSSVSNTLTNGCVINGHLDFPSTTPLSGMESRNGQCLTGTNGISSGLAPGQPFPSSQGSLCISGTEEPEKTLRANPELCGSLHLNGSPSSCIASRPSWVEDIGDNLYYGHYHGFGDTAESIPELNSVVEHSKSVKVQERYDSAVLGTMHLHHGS
Chain of UniProt Q6AI12 (Q6AI12 whole entry, looked up): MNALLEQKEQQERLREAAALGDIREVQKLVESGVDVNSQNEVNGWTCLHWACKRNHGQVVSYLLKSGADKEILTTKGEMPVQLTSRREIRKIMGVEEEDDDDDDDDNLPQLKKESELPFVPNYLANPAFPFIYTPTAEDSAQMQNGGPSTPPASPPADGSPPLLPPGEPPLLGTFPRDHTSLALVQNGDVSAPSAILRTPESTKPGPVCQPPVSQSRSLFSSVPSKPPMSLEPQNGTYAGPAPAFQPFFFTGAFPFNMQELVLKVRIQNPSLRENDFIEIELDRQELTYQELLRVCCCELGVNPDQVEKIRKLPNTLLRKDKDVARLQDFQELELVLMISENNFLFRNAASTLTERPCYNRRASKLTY
Chain of UniProt Q9BXX3 (Q9BXX3 whole entry, looked up): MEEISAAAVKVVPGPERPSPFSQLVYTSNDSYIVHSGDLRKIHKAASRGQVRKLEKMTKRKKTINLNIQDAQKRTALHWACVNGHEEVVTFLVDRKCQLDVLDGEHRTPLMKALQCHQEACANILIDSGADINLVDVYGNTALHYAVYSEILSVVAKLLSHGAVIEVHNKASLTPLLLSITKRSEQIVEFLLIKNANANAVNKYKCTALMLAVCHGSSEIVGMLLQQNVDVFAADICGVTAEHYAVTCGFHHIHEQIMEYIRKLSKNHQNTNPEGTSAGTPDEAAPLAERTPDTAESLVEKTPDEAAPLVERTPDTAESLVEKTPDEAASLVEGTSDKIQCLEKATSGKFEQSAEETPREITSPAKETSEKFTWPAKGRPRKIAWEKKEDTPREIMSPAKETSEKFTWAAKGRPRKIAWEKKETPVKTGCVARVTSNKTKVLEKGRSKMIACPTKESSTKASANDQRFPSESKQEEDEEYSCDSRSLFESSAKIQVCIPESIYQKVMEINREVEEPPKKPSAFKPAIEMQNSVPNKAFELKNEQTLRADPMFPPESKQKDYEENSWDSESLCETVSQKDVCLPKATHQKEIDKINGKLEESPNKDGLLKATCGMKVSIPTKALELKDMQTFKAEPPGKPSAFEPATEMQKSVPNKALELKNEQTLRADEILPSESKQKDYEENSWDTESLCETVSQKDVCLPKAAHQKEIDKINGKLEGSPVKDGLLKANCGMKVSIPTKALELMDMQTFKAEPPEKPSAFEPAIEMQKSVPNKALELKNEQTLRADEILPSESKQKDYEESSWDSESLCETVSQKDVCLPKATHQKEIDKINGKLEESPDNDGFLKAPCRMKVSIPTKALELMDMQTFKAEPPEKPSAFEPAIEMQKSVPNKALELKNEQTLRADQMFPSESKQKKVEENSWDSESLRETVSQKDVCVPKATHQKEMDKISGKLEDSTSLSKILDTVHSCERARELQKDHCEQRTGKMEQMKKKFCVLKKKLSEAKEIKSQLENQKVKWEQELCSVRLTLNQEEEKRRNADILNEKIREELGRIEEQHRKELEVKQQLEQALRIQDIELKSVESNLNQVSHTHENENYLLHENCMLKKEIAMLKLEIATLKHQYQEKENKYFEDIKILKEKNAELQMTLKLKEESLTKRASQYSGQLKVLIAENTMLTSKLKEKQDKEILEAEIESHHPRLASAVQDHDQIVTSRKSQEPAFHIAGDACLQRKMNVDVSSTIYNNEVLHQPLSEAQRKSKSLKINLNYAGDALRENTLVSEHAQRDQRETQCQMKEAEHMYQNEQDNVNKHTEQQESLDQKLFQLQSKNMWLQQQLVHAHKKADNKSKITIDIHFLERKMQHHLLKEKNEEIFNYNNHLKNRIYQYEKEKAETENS
Chain of UniProt Q9BTT0 (Q9BTT0 whole entry, looked up): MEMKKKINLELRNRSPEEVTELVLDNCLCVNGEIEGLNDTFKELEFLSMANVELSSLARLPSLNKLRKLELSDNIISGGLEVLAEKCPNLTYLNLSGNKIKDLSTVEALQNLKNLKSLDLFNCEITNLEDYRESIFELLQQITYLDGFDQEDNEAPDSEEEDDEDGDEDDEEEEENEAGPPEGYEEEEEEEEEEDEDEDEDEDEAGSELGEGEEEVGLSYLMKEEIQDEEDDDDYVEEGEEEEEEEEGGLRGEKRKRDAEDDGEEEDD
Chain of UniProt P27216 (P27216 whole entry, looked up): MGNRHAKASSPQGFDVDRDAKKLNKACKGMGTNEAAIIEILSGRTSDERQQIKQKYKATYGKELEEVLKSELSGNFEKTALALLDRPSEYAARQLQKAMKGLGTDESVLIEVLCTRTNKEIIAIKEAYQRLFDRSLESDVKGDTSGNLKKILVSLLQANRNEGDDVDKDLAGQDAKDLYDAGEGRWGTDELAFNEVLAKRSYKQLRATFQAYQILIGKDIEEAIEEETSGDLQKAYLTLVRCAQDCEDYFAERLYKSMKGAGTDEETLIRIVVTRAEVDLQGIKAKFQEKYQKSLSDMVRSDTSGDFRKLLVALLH
Chain of UniProt P30838 (P30838 whole entry, looked up): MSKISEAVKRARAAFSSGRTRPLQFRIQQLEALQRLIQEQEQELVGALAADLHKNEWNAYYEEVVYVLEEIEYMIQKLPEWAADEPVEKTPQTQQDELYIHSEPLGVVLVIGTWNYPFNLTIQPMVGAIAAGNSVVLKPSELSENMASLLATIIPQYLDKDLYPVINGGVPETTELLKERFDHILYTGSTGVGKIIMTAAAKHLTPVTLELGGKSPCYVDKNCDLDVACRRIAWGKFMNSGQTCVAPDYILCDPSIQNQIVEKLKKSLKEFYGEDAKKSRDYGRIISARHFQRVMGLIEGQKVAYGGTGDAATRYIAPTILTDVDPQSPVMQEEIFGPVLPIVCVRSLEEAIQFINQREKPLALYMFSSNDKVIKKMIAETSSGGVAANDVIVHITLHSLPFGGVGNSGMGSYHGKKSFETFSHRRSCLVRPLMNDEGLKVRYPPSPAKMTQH
Chain of UniProt Q8IZP0 (Q8IZP0 whole entry, looked up): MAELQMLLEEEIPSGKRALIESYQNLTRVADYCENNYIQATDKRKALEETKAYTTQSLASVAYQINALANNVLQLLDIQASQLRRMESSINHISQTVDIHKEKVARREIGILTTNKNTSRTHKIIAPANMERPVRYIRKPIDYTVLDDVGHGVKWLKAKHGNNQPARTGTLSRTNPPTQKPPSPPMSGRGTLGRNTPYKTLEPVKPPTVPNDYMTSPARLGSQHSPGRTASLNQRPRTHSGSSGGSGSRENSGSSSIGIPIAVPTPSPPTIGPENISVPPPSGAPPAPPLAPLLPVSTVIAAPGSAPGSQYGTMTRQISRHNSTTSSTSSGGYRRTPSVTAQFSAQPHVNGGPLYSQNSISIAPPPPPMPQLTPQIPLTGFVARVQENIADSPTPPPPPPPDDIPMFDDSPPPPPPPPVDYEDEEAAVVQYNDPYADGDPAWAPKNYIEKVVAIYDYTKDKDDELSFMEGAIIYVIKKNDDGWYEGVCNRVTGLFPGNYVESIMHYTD
Chain of UniProt Q9Y303 (Q9Y303 whole entry, looked up): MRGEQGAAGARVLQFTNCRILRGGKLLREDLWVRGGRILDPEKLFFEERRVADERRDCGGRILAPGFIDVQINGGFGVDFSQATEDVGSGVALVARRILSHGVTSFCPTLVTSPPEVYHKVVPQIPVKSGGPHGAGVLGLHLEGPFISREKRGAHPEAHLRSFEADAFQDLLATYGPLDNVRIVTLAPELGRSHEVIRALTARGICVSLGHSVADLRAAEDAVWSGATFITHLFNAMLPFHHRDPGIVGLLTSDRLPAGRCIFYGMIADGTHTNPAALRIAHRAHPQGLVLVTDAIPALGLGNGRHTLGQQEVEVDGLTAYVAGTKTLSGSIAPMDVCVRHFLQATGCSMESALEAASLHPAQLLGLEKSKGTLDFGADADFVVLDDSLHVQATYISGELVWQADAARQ

Target	log2 fold change [1]	log2 fold change [2]	log2 fold change [3]	log2 fold change [4]	log2 fold change [5]	log2 fold change [6]	log2 fold change [7]	log2 fold change [8]	log2 fold change [9]	log2 fold change [10]	log2 fold change [11]	log2 fold change [12]	log2 fold change [13]	log2 fold change [14]	log2 fold change [15]	log2 fold change [16]	log2 fold change [17]	log2 fold change [18]	log2 fold change [19]	log2 fold change [20]
ARHGEF2 (UniProt V9GYF0)	-0.07	-0.211	0.082	-0.035	0.014	-0.083	0.112	0.229	-0.134	0.11	0.041									
ABL1 isoform 2 (UniProt P00519)	-0.091	-0.023	-0.011	0.039	0.071	0.019	-0.011		-0.01	0.004		0.044	-0.094	0.135	-0.04	-0.048				
ABRACL (UniProt Q9P1F3)			0.166			0.091	-0.081	-0.207	0.154	-0.239		0.121	-0.075	-0.053	-0.003	-0.047	-0.016	-0.105	-0.014	0.09
AIF1L (UniProt Q9BQI0)	-0.009		0.164	0.06	-0.401 (active)	0.095	0.001	0.035	0.047	-0.075	-0.105	0.073	0.046	0.069	-0.171	0.101	0.083	0.039	-0.037	-0.122
ANXA2 (UniProt H0YL33)	0.109		0.222			0.001	0.005	0.097	0.026	0.044		-0.177	-0.028	0.284	-0.163	-0.054	0.315	-0.048	0.017	0.031
ANXA13 isoform 2 (UniProt P27216)	-0.072	-0.036	-0.369			0.047	0.034	0.085	-0.111	-0.116		-0.059	-0.03	0.057	0.545 (active)	0.284	-0.121	0.011	0.038	-0.195
AP3D1 isoform 2 (UniProt O14617)		0.078				0.093	0.087	0.111	0.084			-0.06		0.19	-0.429	-0.084	0.25			
ABHD13 (UniProt Q7L211)		0.022	-0.051	0	0.006	0.023	-0.019	0.06	-0.059	0	-0.044		0.049	-0.593 (active)	0.193	0.184	-0.225	0.197	-0.104	-0.197
ANKRD40 (UniProt Q6AI12)	-0.164	0.095	0.101	0.04	-0.109	-0.188		-0.089		-0.171	0.249	0.08	-0.116	-0.018	-0.032	-0.067	0.084	-0.022	-0.027	-0.149
ALDH18A1 isoform 2 (UniProt P54886)	-0.06	0.016	-0.139							0.088								0.127	-0.134	
ABI1 isoform 6 (UniProt Q8IZP0)				-0.212	0.114		0.023		0.007		-0.061									
ALDH3A1 (UniProt P30838)	0.366		-0.138				0.165		-0.002	-0.061		-0.065		-0.721	0.569	0.586	-0.218	-0.134	0.015	
AMDHD2 (UniProt Q9Y303)		-0.059												0.052	-0.015	0.065	0.012	-0.056	0.057	
AIMP2 isoform 2 (UniProt Q13155)	-0.038						0.115		-0.058				-0.148					-0.036	-0.019	-0.082
AGGF1 (UniProt Q8N302)	-0.058	-0.365 (active)		0.126	0.008	-0.015	0.145	-0.008	-0.046		0.04	0.023	-0.133	-0.193	0.139	0.268	-0.114	-0.028	-0.011	0.047
ARL13B (UniProt Q3SXY8)	0.018	-0.025	-0.102				0		0.016	0.014		0.165	-0.074	0.4 (active)	-0.23	-0.217	0.182	-0.075	-0.068	0.025
ADAM17 (UniProt P78536)	0.063	0.005	0.04	0.09	0.109	-0.048		0.031		0.024	-0.015	0.011	0.032	0.008	0.054	0.099	-0.066	0.051	-0.06	0.019
ACVR1 (UniProt Q04771)			-0.056			0.069		0.158		-0.015			0.006	0.103	0.643	-0.294	0.086			0.007
ANP32E isoform 3 (UniProt Q9BTT0)		-0.141		0.036	-0.015						0.165		-0.012	-0.843 (active)	0.213	0.439	-0.27			-0.14
ANKRD30A (UniProt Q9BXX3)	-0.294		0.017	0.053	0	-0.009	1.45 (active)	-0.03	-0.228	-0.038	0.281		0.028	-0.155	1.59 (active)	0.918	-0.148	0.128	-0.068	0.069
ANKRD44 isoform 2 (UniProt Q8N8A2)		-0.129		-0.048	0.103	0.2	0.119	0.169	-0.004		0.12	0.075	0.046	-1.57 (active)	0.465	0.766 (active)	-0.688			-0.405
ALG13 isoform 2 (UniProt Q9NP73)						-0.281		-0.095						0.054	-0.088	0.106	0.003			
ANKRD10 (UniProt Q9NXR5)	-0.037	0.012	-0.016			-0.018	0.035	-0.047	-0.074	-0.052		0.018	0.184	-0.032	-0.088	0.007	0.003	0.017	-0.079	-0.112
